Inconclusive results are not listed. Entries that show only a call come without a potency. Active and inactive are the calls of the source. Calls follow the shape of the full dose curve.
Assay: cAMP Responsive Elements (CRE) small molecule agonists, cell-based qHTS assay (AID 1963590)
Settings: CRE-bla HEK293T, beta-lactamase FRET ratio, 3 h; series mostly up to 92.4 µM
From the text: U.S. Tox21 Program National Center for Advancing Translational Sciences [NCATS] Division of Preclinical Innovation [DPI] U.S. Environmental Protection Agency [EPA] National Institutes of Environmental Health Sciences [NIEHS] National Toxicology Program [NTP] U.S. Food and Drug Administration [FDA] Tox21 Assay Overview: CREB (cyclic-AMP Responsive Element Binding Protein) is a cellular transcription factor. It binds to certain DNA sequences called cAMP Responsive Elements (CRE) and regulates the transcription of the genes. […] This cell line can be used to find agonists/antagonists of the cyclic AMP signaling pathway. The activation of the report gene under culture conditions can be detected by fluorescence intensity. This cell line has been used to screen the Tox21 10K compound library to identify agonists that induce oxidative stress.
Tox21 Assay Protocol Summary: CRE-bla Hek 293T cells were suspended in assay medium (DMEM containing 10% dialyzed FBS, 0.1 mM NEAA, 1 mM sodium pyruvate and 25 mM HEPES) and dispensed at 2,000 cells/5 uL /well into 1536-well black wall/clear bottom plates using a Multidrop Combi (ThermoFisher Scientific, Waltham, MA) dispenser. After the assay plates were incubated at 37 C/5% CO2 for 18 hrs, 23 nL of compounds dissolved in DMSO, positive controls or DMSO only was transferred to the assay plate by a pintool workstation (Kalypsys, San Diego, CA). After the plates were incubated at 37 C/5% CO2 for 3 hrs, 1 uL of LiveBLAzer B/G FRET substrate (Invitrogen, Carlsbad, CA) was added to each well using Bioraptr Flying Reagent Dispenser (FRD, Aurora Discovery, San Diego, CA). The plates were incubated at room temperature for 2 h.

Row | SMILES | Potency
1 | O=[N+]([O-])c1ccccc1-c1ccccc1 | inactive
2 | C=C(C)[C@@H]1CC=C(C=O)CC1 | inactive
3 | N#CCCC#N | inactive
4 | CCOS(=O)(=O)OCC | inactive
5 | CCC(Br)(CC)C(=O)NC(N)=O | inactive
6 | CCCCCCOC(=O)c1ccccc1C(=O)OCCCCCC | inactive
7 | O=P1(N(CCCl)CCCl)NCCCO1 (stereo not given) | inactive
8 | CN(C)N | inactive
9 | CSc1nnc(C(C)(C)C)c(=O)n1N | inactive
10 | Oc1c(Br)cc(Br)cc1Br | inactive
11 | CCOC(=O)CP(=O)(OCC)OCC | inactive
12 | Nc1cnn(-c2ccccc2)c(=O)c1Cl | inactive
13 | C=CCN(CC=C)C(=O)C(Cl)Cl | inactive
14 | O=C(O)C(F)(F)C(F)(F)C(F)(F)C(F)(F)C(F)(F)C(F)(F)F | inactive
15 | OCCN(CCO)CCO | inactive
16 | NNC(=S)NN | inactive
17 | N#Cc1cc([N+](=O)[O-])ccc1N | inactive
18 | ClC(Cl)(Cl)Br | inactive
19 | CCC1(CC)C(=O)C=CNC1=O | inactive
20 | Clc1ccc(Cl)c(Cl)c1 | inactive

Row | SMILES | Potency
21 | CCN(CC)C1CCCCC1 | inactive
22 | CCCCCCI | inactive
23 | COP(=O)(O)OC | inactive
24 | C[N+](C)(C)CC(=O)O | inactive
25 | O=S(=O)(O)O | inactive
26 | Cc1ccc([N+](=O)[O-])cc1 | inactive
27 | COCC(=O)N(c1c(C)cccc1C)C(C)C(=O)OC (stereo not given) | inactive
28 | ClCC1CO1 (stereo not given) | inactive
29 | COP(=S)(OC)Oc1ccc([N+](=O)[O-])cc1 | inactive
30 | CCCCCCCCCCCCn1cc[n+](C)c1 | inactive
31 | O=C(NC(=O)c1ccccc1Cl)Nc1ccc(OC(F)(F)F)cc1 | inactive
32 | CCCCN(CCCCO)N=O | inactive
33 | Cc1ccccc1N | inactive
34 | CCCCOCCOC(C)=O | inactive
35 | O=C(Cl)/C=C/C(=O)Cl | inactive
36 | FC(F)(F)c1ccc(Cl)cc1 | inactive
37 | CN1CC[C@]23c4c5ccc(O)c4O[C@H]2[C@@H](O)CC[C@H]3[C@H]1C5 | inactive
38 | CN(CCO)CCO | inactive
39 | CCOP(=O)(OCC)OCC | inactive
40 | O=C(O)C(Cl)Cl | inactive
